# PubChem BioAssay AID602340 (Broad Institute, 2012)
# Hit rate of the full screen: of about 330,000 compounds, about 2,600 (0.79%) were called active. For the sample, actives were picked, then their nearest neighbours and some compounds at random. A number with no mark means an inactive call.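 How the source made its calls: active means mean ATP rescue above about 67%, or every replicate alone reaching that limit (limit read from the data, passing the limit was not always enough); inconclusive means no clear call, values can overlap the other calls; inactive means mean under the limit and some replicate under it.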
# Assay: suppressors of statin myotoxicity in C2C12 myotubes, primary screen, cell-based, single point, plate reader (AID 602340);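 further: myotubes were challenged with 10 µM simvastatin during compound exposure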
# Conditions: C2C12 myotubes + simvastatin, ATP luminescence, 48 h; at 7.49 µM; hits give high values; scaled: DMSO 0, geranylgeraniol control 100
row,SMILES,rescue of ATP level
1,Cc1[nH]c2ccc(S(N)(=O)=O)cc2c1C,6.68%
2,O=C(COC(=O)c1cc(S(=O)(=O)N2CCOCC2)ccc1F)NC1CC1,-0.144%
3,NC(=O)Nc1ccc(C(=O)OCC(=O)NC2CCCc3ccccc32)cc1 (configuration not stated),-1.62%
4,CN1C(=O)c2cc(NS(C)(=O)=O)ccc2OC[C@@H]2O[C@@H](CC(=O)NCc3ccc(-c4ccccc4)cc3)CC[C@H]21,21.8%
5,O=C(C[C@H]1C=C[C@@H](NC(=O)C2CCOCC2)[C@@H](CO)O1)NCC1CCCCC1,-2.92%
6,CC1CCN(c2nc3c(c(=O)[nH]c(=O)n3C)n2CCCc2ccccc2)CC1,144% (active)
7,CCc1ccc(N2CC(C(=O)NC3=NCCS3)CC2=O)cc1 (configuration not stated),109% (active)
8,CCOC(=O)C1CCN(C(=O)CSc2cc(=O)n(C)c3ccccc23)CC1,4.85%
9,CC(=NNC(=O)c1ccc2nc[nH]c2c1)c1ccc(Br)cc1,-6.54%
10,CNC(=S)N/N=C/c1ccc(OCc2ccccc2)c(Br)c1,10.8%
11,O=C(C[C@@H]1C[C@H]2c3cc(NC(=O)Nc4ccccc4)ccc3O[C@H]2[C@@H](CO)O1)NC1CCCCC1,4.79%
12,CCOC(=O)CSc1nc2ccc(C)cc2[nH]1,11.3%
13,COCC(=O)Nc1ccc2c(c1)[C@@H]1C[C@H](CC(=O)NCc3ccc(-c4ccccc4)cc3)O[C@H](CO)[C@@H]1O2,-0.998%
14,CC(=O)C1=C(O)C(=O)N(c2ccc(S(N)(=O)=O)cc2)C1c1ccccc1F (configuration not stated),106% (active)
15,CC1=CC(=O)C=CC1(C)C(Cl)(Cl)Cl (configuration not stated),112% (active)
16,Cc1ccc2nc(Nc3ccccc3O)nc(-c3ccccc3)c2c1,134% (active)
17,CCOc1ccc(C(=O)Nc2ccc(S(=O)(=O)Nc3cc(C)on3)cc2)cc1,10.8%
18,C[C@H]1CCCCO[C@H](CN(C)C(=O)Nc2ccccc2)[C@@H](C)CN([C@@H](C)CO)C(=O)c2cc(NC(=O)Nc3ccc4c(c3)OCO4)ccc2O1,-0.0505%
19,C=CCN(C(=O)Nc1ccc2c(c1)nc(C)n2C)c1ccccc1,-0.158%
20,COC(=O)Nc1ccc(S(=O)(=O)Nc2cc(OC)nc(OC)n2)cc1,-0.957%
21,Cn1c(=O)n(C)c2cc(/C=N/NC(=O)c3cccc(Br)c3)ccc21,70.7% (active)

row,SMILES,rescue of ATP level
1,Cc1cccc(-c2ccc([C@@H]3[C@H](CO)N4CCCCN(C(=O)c5ccc6c(c5)OCO6)C[C@@H]34)cc2)c1,-11.7%
2,O=C(C[C@@H]1C=C[C@H](NC(=O)Nc2ccc(C(F)(F)F)cc2)[C@H](CO)O1)NCc1cccc(F)c1,18.6%
3,Cc1ccc(S(=O)(=O)N(CC(O)CN2CCCCC2)c2cccc([N+](=O)[O-])c2)cc1 (configuration not stated),5.45%
4,C[C@@H]1CN([C@@H](C)CO)C(=O)Cc2cc(NS(=O)(=O)c3ccc(Cl)cc3)ccc2O[C@H]1CN(C)C(=O)Nc1cccc2ccccc12,25%
5,CN(C)C(=O)c1cccc(-c2ccc3c(c2)[C@H]2[C@H](CCN2S(=O)(=O)c2cn(C)cn2)[C@@H](CO)N3)c1,13.8%
6,COc1ccc(NC(=O)N(C)C[C@@H]2Oc3c(NC(=O)Nc4cccc5ccccc45)cccc3C(=O)N([C@@H](C)CO)C[C@H]2C)cc1,15.2%
7,O=C(CN1CCN(c2nc(-c3ccccc3)cs2)CC1)NCc1ccc2c(c1)OCO2,124% (active)
8,COc1ccc(C2=NN(C(=O)CSc3nc(=O)n4ccc(C)cc4n3)C(c3ccc(C)cc3)C2)cc1 (configuration not stated),34.4%
9,Cc1ccc(C(=O)NNC(=O)CSc2nnc3ccccn23)cc1,0.262%
10,Cc1ccc(S(=O)(=O)Nc2ccc3c(c2)C(=O)N([C@@H](C)CO)C[C@@H](C)[C@H](CN(C)Cc2ccc(C(F)(F)F)cc2)O3)cc1,9.63%
11,COc1cccc(C(=O)Nc2ccc3c(c2)OC[C@H](C)N(C(C)=O)C[C@@H](C)[C@@H](OC)CN(C)C3=O)c1,5.61%
12,CN(C)Cc1cn(CC[C@H]2CC[C@H](NS(=O)(=O)c3ccccc3)[C@@H](CO)O2)nn1,-2.83%
13,CCOCCCN1C(=O)C2C(C(=O)Nc3ccc(OCC)cc3)C3C=CC2(O3)C1C(=O)NC1CCCCC1 (configuration not stated),9.74%
14,COc1cc(NC(=O)COC(=O)c2cc(S(=O)(=O)N3CCOCC3)ccc2F)cc(OC)c1,117% (active)
15,CCOc1ccc(Nc2nc(Cc3nnc(SCC(=O)c4ccc(C)cc4)o3)cs2)cc1,76.7% (active)
16,Cc1cc(=O)n2c3c(cccc13)CCC2,0.243%
17,O=c1c2ccccc2ncn1CCCCOc1ccccc1F,-4.17%
18,C[C@@H]1CN([C@H](C)CO)C(=O)c2cc(-c3ccc(C(=O)N(C)C)cc3)cnc2O[C@H]1CN(C)C(=O)C1CC1,5.72%
19,O=C(NCC[C@@H]1CC[C@H](NC(=O)C2CCCCC2)[C@@H](CO)O1)Nc1ccc(Cl)cc1,-9.47%
20,C[C@H](CO)N1C[C@H](C)[C@H](CN(C)Cc2ccc(C(F)(F)F)cc2)Oc2ccc(NC(=O)CCCCCC(=O)Nc3ccccc3N)cc2CC1=O,183% (active)
21,COc1ccc(CN2C3CCCC2CC(NC(=O)c2cccc(F)c2)C3)cc1 (configuration not stated),9.21%
